From the supplement of paper PMC12350171
Counter-ions that a name gives are not always drawn. A number with no mark means an inactive call.

What was measured:
Settings in all cases: 20 µM
[1] = system: Salmonella enterica typhimurium; test: growth AUC normalised to DMSO control (fraction of control); higher = less growth inhibition, active = hit call of the paper
In short: (§1)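 After two anaerobic passages, pathogens were added at a starting OD578 of 0.01 to pre-reduced mGAM plates holding compound at 20 μM with 1% DMSO; hemin and NAD were supplemented for Haemophilus parainfluenzae. Sealed with breathable membranes, plates were read at OD578 hourly for 24 h, in three biological replicates. The trapezoidal rule, applied up to the exponential-to-stationary transition, gave the growth-curve AUC, which was normalised to DMSO controls on the same plate.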

Shigella flexneri = test: as above
In short: as §1

Vibrio cholerae = test: as above
In short: as §1

[2] = system: Yersinia pseudotuberculosis; test: as above
In short: as §1

P. vulgatus RND KO = test: growth AUC normalised to DMSO control (median) (fraction of control); higher = less growth inhibition, active = hit call of the paper
In short: (§2)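 For normalised area under the curve, growth curves were truncated at entry into stationary phase, integrated by the trapezoidal rule and divided against vehicle wells on the same plate. The curves came from strains passaged twice overnight without oxygen and then grown in mGAM in 96-well plates at a starting OD578 of 0.01. Each well held an approved-drug library compound at 20 μM with 1% DMSO, and OD578 was read hourly for 24 h in an anaerobic incubator. Values are medians of three biological replicates.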

P. vulgatus WT = test: as above
In short: as §2

[3] = system: S. enterica typhimurium WT; test: as above
In short: as §2

[4] = system: S. enterica typhimurium tolC KO; test: as above
In short: as §2
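Throughout, for growth AUC normalised to DMSO control (median): active when median AUC fell below 0.1.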

Row | Compound | growth AUC normalised to DMSO control [1] | growth AUC normalised to DMSO control (Shigella flexneri) | growth AUC normalised to DMSO control (Vibrio cholerae) | growth AUC normalised to DMSO control [2] | growth AUC normalised to DMSO control (P. vulgatus RND KO) | growth AUC normalised to DMSO control (P. vulgatus WT) | growth AUC normalised to DMSO control [3] | growth AUC normalised to DMSO control [4]
1 | CCCCOc1ccc(OCCCN2CCOCC2)cc1 [Pramoxine hydrochloride] | 0.998 | 1.01 | 1 | 0.983 | 1.04 | 1.03 | 1 | 0.988
2 | CCC[C@@H]1C[C@@H](C(=O)N[C@@H]([C@H]2O[C@H](SC)[C@H](O)[C@@H](O)[C@H]2O)[C@@H](C)O)N(C)C1 [Lincomycin hydrochloride] | 0.904 (active) | 0.956 | 0.956 | 0.994 | 0.0196 (active) | 0.0159 (active) | 0.956 | 0.866
3 | C[C@H]1C[C@@H]2[C@H]([C@@H](O)C[C@@]3(C)[C@H]2CC[C@]3(O)C(=O)CO)[C@@]2(C)C=CC(=O)C=C12 [Methylprednisolone, 6-alpha] | 0.997 | 0.998 | 0.997 | 0.993 | 0.96 | 0.982 | 1 | 1
4 | C[C@H](CCC(=O)O)[C@H]1CC[C@H]2[C@@H]3[C@@H](O)C[C@@H]4C[C@H](O)CC[C@]4(C)[C@H]3CC[C@]12C [Urosiol] | 0.971 | 1.02 | 1.04 | 1.01 | 1.02 | 1.02 | 1 | 1.01
5 | COC(=O)[C@H]1[C@H]2C[C@@H]3c4[nH]c5cc(OC)ccc5c4CCN3C[C@H]2C[C@@H](OC(=O)c2cc(OC)c(OC)c(OC)c2)[C@@H]1OC [Reserpine] | 1.02 | 1.05 | 1.06 | 1.02 | 1.04 | 1.05 | 1.02 | 1
6 | CC1=C(C(=O)O)N2C(=O)[C@@H](NC(=O)[C@H](N)c3ccc(O)cc3)[C@H]2SC1 [Cefadroxil] | 0.979 | 0.937 | 0.967 | 0.997 | 1.01 | 1 | 0.996 | 0.982
7 | CCC1(C)CC(=O)NC1=O (stereo not given) [Ethosuximide] | 1.02 | 1.02 | 1.03 | 0.999 | 1.02 | 1.05 | 1 | 0.963
8 | COc1cc2nc(N3CCN(C(=O)C4CCCO4)CC3)nc(N)c2cc1OC (stereo not given) [Terazosin hydrochloride] | 0.998 | 0.96 | 0.989 | 0.989 | 1.03 | 1.04 | 1 | 1.01
9 | NS(=O)(=O)c1cc2c(cc1Cl)NC(CC1CCCC1)NS2(=O)=O (stereo not given) [Cyclopenthiazide] | 1 | 0.972 | 0.98 | 0.971 | 0.978 | 0.993 | 1 | 0.991
10 | CC[C@H]1OC(=O)[C@H](C)[C@@H](O[C@H]2C[C@@](C)(OC)[C@@H](O)[C@H](C)O2)[C@H](C)[C@@H](O[C@@H]2O[C@H](C)C[C@H](N(C)C)[C@H]2O)[C@](C)(O)C[C@@H](C)[C@@H]2N[C@@H](COCCOC)O[C@H]([C@H]2C)[C@]1(C)O [Dirithromycin] | 0.879 (active) | 0.915 | 0.154 (active) | 1 | 0.0107 (active) | 0.0116 (active) | 0.862 | 0.00235 (active)
11 | N=C(N)NS(=O)(=O)c1ccc(N)cc1 [Sulfaguanidine] | 1.01 | 0.98 | 1.04 | 1.04 | 1.06 | 1.05 | 0.999 | 1
12 | N=C(N)N1CCc2ccccc2C1 [Debrisoquin sulfate] | 0.995 | 0.975 | 1.01 | 1.01 | 1.02 | 1.01 | 1 | 1
13 | C[N+]1(CCCCC[N+]2(C)CCCC2)CCCC1 [Pentolinium bitartrate] | 0.991 | 1 | 0.874 | 0.994 | 1 | 0.978 | 0.989 | 0.996
14 | O=C1CN(/N=C/c2ccc([N+](=O)[O-])o2)C(=O)N1 [Nitrofurantoin] | 0.974 | 0.843 (active) | 0.964 | 0.999 | 0.253 | 0.556 | 0.836 | 0.858
15 | NCCc1cc[nH]n1 [Betazole hydrochloride] | 0.986 | 0.97 | 0.979 | 0.968 | 0.999 | 1.02 | 1 | 0.999
16 | CN1CCC[C@@H]1CCO[C@](C)(c1ccccc1)c1ccc(Cl)cc1 [Clemastine fumarate] | 0.999 | 0.969 | 0.926 | 1.02 | 0.944 | 0.947 | 0.998 | 0.925
17 | CC(=O)O[C@]1(C(C)=O)CC[C@H]2[C@@H]3C=C(C)C4=CC(=O)CC[C@]4(C)[C@H]3CC[C@@]21C [Megestrol acetate] | 1.02 | 1.12 | 1.1 | 1.05 | 0.992 | 0.999 | 1.01 | 0.931
18 | Cc1cccc(C)c1NC(=O)C1CCCCN1C (stereo not given) [Mepivacaine hydrochloride] | 1.01 | 1.06 | 1.07 | 1.02 | 1.06 | 1.05 | 0.99 | 0.996
19 | C=CCSCC1Nc2cc(Cl)c(S(N)(=O)=O)cc2S(=O)(=O)N1 (stereo not given) [Althiazide] | 1.04 | 1.08 | 1.03 | 0.985 | 1.04 | 1.08 | 1.01 | 1.01
20 | CCOC(=O)Nc1ccc2c(c1)N(C(=O)CCN1CCOCC1)c1ccccc1S2 [Moricizine hydrochloride] | 1.01 | 0.997 | 0.942 | 1.01 | 0.766 | 0.638 | 1.01 | 0.957
21 | O=C1NCC2(CCN(CCc3ccccc3)CC2)O1 [Fenspiride hydrochloride] | 0.967 | 0.947 | 0.994 | 0.971 | 0.988 | 0.974 | 1 | 0.993
22 | C[C@H]1O[C@@H](O[C@H]2[C@@H](O)C[C@H](O[C@H]3[C@@H](O)C[C@H](O[C@H]4CC[C@@]5(C)[C@H](CC[C@@H]6[C@@H]5C[C@@H](O)[C@]5(C)[C@@H](C7=CC(=O)OC7)CC[C@]65O)C4)O[C@@H]3C)O[C@@H]2C)C[C@H](O)[C@@H]1O [Digoxin] | 0.978 | 0.945 | 0.973 | 0.993 | 0.985 | 1.01 | 0.987 | 0.995
23 | CC(=O)Oc1cccc2c1C(=O)c1c(OC(C)=O)cc(C(=O)O)cc1C2=O [Diacerein] | 1 | 0.997 | 0.784 (active) | 1.01 | 0.0327 (active) | 0.324 | 0.995 | 0.38
24 | CN(C)CCCN1c2ccccc2CCc2ccccc21 [Imipramine hydrochloride] | 0.998 | 0.994 | 0.935 | 1.01 | 1 | 0.998 | 1.02 | 0.984
25 | CCCCCN(CCCCC)C(=O)C(CCC(=O)O)NC(=O)c1ccc(Cl)c(Cl)c1 (stereo not given) [Lorglumide sodium salt] | 1 | 0.965 | 0.986 | 1.01 | 0.947 | 0.959 | 1 | 0.991
26 | CC/C(=C(\c1ccccc1)c1ccc(OCCN(C)C)cc1)c1ccccc1 [Tamoxifen citrate] | 1.01 | 1.01 | 1 | 0.981 | 0.968 | 0.978 | 1 | 1.01
27 | CC(CN(C)C)CN1c2ccccc2CCc2ccccc21 (stereo not given) [Trimipramine maleate salt] | 1 | 1.05 | 1.07 | 1.01 | 1.06 | 1.03 | 1.02 | 0.963
28 | O=C(O)Cc1cc(I)c(Oc2ccc(O)c(I)c2)c(I)c1 [Tiratricol] | 0.971 | 0.949 | 0.919 | 0.984 | 0.817 | 0.824 | 1.01 | 0.993
29 | COc1nc(C)nc(Cl)c1NC1=NCCN1 [Moxonidine] | 1.01 | 1.03 | 1.04 | 1.02 | 0.994 | 0.995 | 1 | 0.999
30 | O=C1c2ccccc2C(=O)C1c1ccccc1 [Phenindione] | 0.982 | 0.956 | 0.983 | 0.983 | 0.997 | 0.989 | 0.998 | 0.977
